# In the supplement of paper PMC6555819:
# Tests used:
# Experiment in all cases: PBM binding z-score (relative to random genomic background probes); higher = stronger binding; sequences stand for … in GC…GCGATTGACAGCGTAGAATGAAGG
# [1] = test system: FXR:RXRa (NR concentration 270 nM, RXRa partner concentration 90 nM)
# In short: (§1)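 Binding z-scores were set against random background probes. The data came from custom Agilent 4×180K protein-binding microarrays carrying double-stranded probes with 34-nt variable regions, incubated 1 h with ligand-free nuclear receptor dimers. Partner-specific antibodies detected binding, and scanned fluorescence was regression-normalized.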
# [2] = test system: LXRa:RXRa (NR concentration 270 nM, RXRa partner concentration 90 nM)
# In short: as §1
# [3] = test system: LXRa homodimer (NR concentration 270 nM)
# In short: as §1
# [4] = test system: LXRb:RXRa (NR concentration 270 nM, RXRa partner concentration 90 nM)
# In short: as §1
# [5] = test system: LXRb homodimer (NR concentration 270 nM)
# In short: as §1
# [6] = test system: PPARa:RXRa (NR concentration 270 nM, RXRa partner concentration 90 nM)
# In short: as §1
# [7] = test system: PPARg:RXRa (NR concentration 180 nM, RXRa partner concentration 90 nM)
# In short: as §1
# [8] = test system: PPARg:RXRa 270nM:90nM, anti-RXR (NR concentration 270 nM, RXRa partner concentration 90 nM)
# In short: as §1
# [9] = test system: PPARg:RXRa 30nM:10nM, anti-RXR (NR concentration 30 nM, RXRa partner concentration 10 nM)
# In short: as §1
# [10] = test system: PPARg:RXRa 90nM:30nM, anti-RXR (NR concentration 90 nM, RXRa partner concentration 30 nM)
# In short: as §1
Sequence,PBM binding z-score [1],PBM binding z-score [2],PBM binding z-score [3],PBM binding z-score [4],PBM binding z-score [5],PBM binding z-score [6],PBM binding z-score [7],PBM binding z-score [8],PBM binding z-score [9],PBM binding z-score [10]
TTACCAAGTTGAAAGGTCGTTGATGCACGCCTTG,2.79,2.74,0.48,2.17,-0.00674,3.78,4.15,5.58,3.84,5.07
ACTTACGGGTAAACGAGGTTATAGCACGCGTATA,0.677,2.57,0.806,1.56,0.485,2.01,0.93,0.752,0.277,0.238
CTACCAAGGTGAACAAGGTCGTTTATTACTATTC,1.5,1.78,0.765,2.61,-0.00441,2.46,1.06,1.2,0.0871,0.818
GTACCAAGGTGTATAGGTCGTTGATGAGTAGGCG,0.26,0.421,-0.0152,0.029,-0.37,0.871,0.775,0.814,0.27,0.71
GCGACTGGGACATCAGCAGGTTACCATAACTTAA,-0.41,-0.456,-0.462,-0.188,-0.768,0.248,0.495,-0.264,-0.28,-0.281
CTACCAAGGTGAACAAAGTCGTTGATTACTATTC,0.425,0.395,-0.0192,0.749,-0.488,1.01,0.314,0.548,0.192,0.308
CCTGCTAGGTCAATGGACAGCTAAAGCAGCTCGC,2.71,2.11,-0.488,1.29,-0.325,2.73,1.63,2.17,0.0027,1.05
TCATATAGGTAAAGGTGAAGGTCGAACGATATGA,1.28,1.29,-0.098,1.57,0.0286,3.41,4.01,4.29,4.42,4.54
TCTTGTAGATCAGCGGGTTAAGAAAGCTGGCCAA,0.495,0.126,-0.31,0.0907,0.392,0.933,-0.329,1.16,2.52,1.99
TCTATTAATTGATTAGGGCAACCGAAACAGCGGA,0.209,0.405,1.09,0.283,0.631,0.559,0.157,1.87,3.6,2.5
GCTGCTGGGTCAACTGATGGTCAGCTAAAGCTCG,3.55,2.07,-0.346,1.83,-0.326,3.89,2.34,2.93,0.519,1.99
CCTGCTAGCTCATGGTCAGCTAATCTACAGTATG,-0.461,-0.418,-0.46,-0.626,-0.239,-0.737,-0.225,-0.822,-0.885,-0.895
CTACCAAAGTGAACAAGGTCGTTGATTACTATTC,0.664,0.808,0.427,1.39,0.463,1.34,0.212,0.215,0.23,-0.0383
CCTATTAGTTGACCATAAGGGCAACCGAAGCTCG,1.08,0.988,0.64,0.736,0.554,0.977,0.556,0.931,-0.00379,1.03
CCTAGCAAGCCAGGGTCACTCAAGCATTTCGCTT,2.31,1.92,-0.142,2.16,-1.12,3.13,0.169,1.09,-0.503,0.224
ACTCGGAGGACAAAAGTCAGAGCTACGCCAGTGA,-0.293,-0.245,-0.424,-0.518,-0.302,0.347,1.41,2.68,0.796,2.08
GATACAGGGTCACGGCCAGAGTACGCGTATTGAT,7.54,5.1,-0.0336,4.33,-0.171,6.26,8.33,7.43,3.93,6.41
CCTAGCCGGCCAGGGTCACTCAAGCATTTCGCTT,2.27,1.64,-0.316,2.03,-0.922,2.97,0.0332,0.958,-0.474,0.121
GGAACGCGGGCAAAGTTGATAGCATCTGTCGACG,-0.48,-0.465,-0.736,-0.893,-0.943,1.67,2.51,4.63,1.85,4.06
ACAGACAGGTGAGTGAAGATAACTCAGCTGGACG,-0.343,-0.53,-0.558,-0.776,-0.749,-0.453,0.887,-0.267,0.137,-0.0703
GCTGCTAGCTCAACTGATGGTCAGCTAAAGCTCG,-0.673,-0.959,-0.842,-1.01,-1.05,-1.23,-0.747,-1.13,-1.24,-1.15
TGAATGAGGTTATAAGATTAGGGAACGTTGCAAA,1.34,1.39,0.076,1.21,-0.0904,2.29,1.15,1.55,1.09,1.51
CCGACTGGGGCACAGGTTACCATACTCAGTACGA,0.0382,0.072,-0.0129,0.247,-0.88,2.71,6.11,5.67,4.13,6.28
CCTACTGGGCCAAAGGTAATTGATTCCAATGCTC,-0.451,-0.199,-0.379,-0.0867,-0.845,3.66,8.76,7.99,6.87,8.72

Sequence,PBM binding z-score [1],PBM binding z-score [2],PBM binding z-score [3],PBM binding z-score [4],PBM binding z-score [5],PBM binding z-score [6],PBM binding z-score [7],PBM binding z-score [8],PBM binding z-score [9],PBM binding z-score [10]
CCGAGTAGGTTCTGGGGCATTCAGGCAACGGTGA,-0.196,-0.351,-0.153,-0.391,-0.906,0.158,-0.108,0.645,-0.76,0.156
ATCTCTTGGTAAAGTTCAGTGAAAGATCGATAGA,1.08,2.09,1.65,1.6,1.5,1.69,1.54,3.02,1.39,2.65
GCATATAGGTAATACGAGGTGAAAGTCCGATTGT,2.16,2.66,0.407,0.883,-0.463,1.76,1.44,1.38,0.459,0.853
CCTTACGGGTCAAGGTGATAGCACGGGTGGTACG,5.64,3.5,-0.313,2.67,-0.389,4.8,4.43,4.52,1.62,3.34
TAGCCTAGGTCATTGGGCCAGGATAGTACGCATC,3.92,3.17,0.159,1.47,-0.488,3.6,3.36,3.58,0.83,2.29
ATCTCTAGGTAAAGATAGTTCAGTGATTGCAAAT,0.768,3.86,0.679,1.04,0.794,0.72,0.511,0.72,0.406,0.607
CCTCCTGGGCCATTCAGAGGTCATTGATCATATG,2.62,4.24,6.14,3.46,-0.028,3.23,0.59,1.78,0.334,0.958
TCTCGCAGGCCAGAGGGTCACTCAAGAGGTACGG,1.04,1.1,-0.517,1.02,-1.09,2.32,0.92,1.95,2.05,1.91
CAAACTAGGTCAAGAGGTCAAAATCCGCTTCCCG,6.73,6.04,5.14,5.6,1.75,6.65,9.69,8.11,7.03,8.2
TCTTGTAGTTCAAAGGTTAAGAAAGCCGAAGCCT,4.09,4.39,1.23,3.51,0.628,5.16,7.14,7.29,7.28,7.39
GCTCGCAGGACAAGGTCAGAGCTTTGTCCGTAGA,1.42,1.47,-0.546,1.08,-1.31,2.19,-0.311,0.692,-0.968,-0.0202
CCAGACAGGTGAAAGCTAACTCAGTCTGGTACGC,-0.364,-0.206,-0.559,-0.0941,-0.593,0.302,0.368,-0.0659,-0.35,-0.285
ATCTCTAGGTAACCAGGTTCAGTGAATGCCGAAC,0.339,0.277,0.415,0.528,0.703,1.37,0.883,0.861,0.15,0.492
AGAATGAGGTTATTAAGAACAGGGAATTGCGGTC,1.53,1.45,0.11,1.22,0.0569,2.3,1.53,1.67,0.448,1.02
TCTAGTAGATCAAAGGTTAAGAAAGCCGAAGCCT,1.56,2.07,0.141,1.98,-0.538,4.8,8.6,8.24,8.54,8.99
CATACAGGGTCAGCTAGGCCAGGGTAGGGACGGC,4.52,2.89,-0.0552,1.98,0.437,4.12,3.01,2.84,0.569,1.95
CGAACTATGTCATTGACAGGACAGTGAATAGTAA,-0.339,-0.306,-0.302,0.00263,-0.414,0.765,0.677,0.347,0.272,0.497
ACTAGTTGGTCAGCTGAGGTGACACACAATTCGG,1.58,0.508,-0.0551,0.499,-0.125,1.27,1.16,0.582,-0.235,0.398
ATCTCTAGGTAAAGATAGTTCAGTGGATGCAAAT,0.0236,4.13,0.642,0.57,0.439,0.29,0.474,0.242,0.139,0.257
CATACAGGGTCAGCTAGACCAGAGTAGGGACGGC,4.47,2.92,-0.0625,2.14,0.336,4.07,3.27,3.06,0.824,1.87
TATATTAGTTGAAGGGCAACCGACGAGTCCGTTT,0.481,0.797,0.861,0.474,1.01,0.509,0.844,1.23,0.993,1.22
TCTATTAGTTGATTAGGACAACCGAAACAGCGGA,0.957,0.808,0.615,0.807,1.17,0.875,0.378,2.18,4.26,3.32
CCTCGGAGGACAACAGGAGGTCAGATCTGCCAGA,1.11,2.26,2.76,1.83,-0.568,1.91,0.67,0.241,-0.484,-0.22
CCGACTGGAGCAAAGGTTACCATACTCAGTACGA,0.849,1.39,0.0439,1.71,-0.613,4.5,8.49,8.31,8.2,8.54
